# Data taken from the supplement of paper PMC12494721.
# Counter-ions that a name gives are not always drawn.
# Legend:
# Conditions in all cases: incubation time: 27 h, anaerobic, 37 °C;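 for the amine columns active = adjusted P below 0.05 in both replicates with a change the same way and a mean fold change under 0.8 or over 1.25; inactive = the rest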
# [1] = tested on: Clostridium sporogenes DSM 1664; experiment: growth (OD595) fold change vs plate DMSO controls (fold change (ratio)); higher = more growth
# Method in brief: (§1)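 The reported measure is growth: the fold change against the median of DMSO controls on the plate. Absorbance at 595 nm from anaerobic 96-well mGAM cultures grown for 27 h at 37 °C was blank-subtracted, corrected for background with 20 µM compound solutions in water, and converted to OD with a calibration factor of 5. Fold changes above 1.5 appear as NA, and values are the mean of 2 biological replicates.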
# Escherichia coli IAI1 [2] = experiment: as above
# Method in brief: as §1
# [3] = tested on: Klebsiella aerogenes DSM 30053; experiment: as above
# Method in brief: as §1
# [4] = tested on: Ruminococcus gnavus DSM 108212; experiment: as above
# Method in brief: as §1
# [5] = tested on: Klebsiella aerogenes DSM 30053; experiment: fold change of Histamine concentration vs plate DMSO controls (fold change (ratio)); higher = more amine produced, active = hit call of the paper (significant change in both replicates, either direction)
# Method in brief: (§2)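 Each value is the fold change relative to DMSO-only wells on the same plate. Four gut bacterial strains were grown anaerobically in mGAM at 37 °C for 27 h in 80 µL wells, starting at OD 0.1 before a 1:1 dilution, with compounds at 20 µM final (sweeteners 50 µM). Whole cultures were extracted with cold acetonitrile/methanol containing 0.1% formic acid, centrifuged, and amines were quantified by LC–triple-quadrupole MS (dynamic MRM) against external calibration curves with within-batch drift correction. Values are means of 2 biological replicates.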
# [6] = tested on: Clostridium sporogenes DSM 1664; experiment: fold change of Tryptamine concentration vs plate DMSO controls (fold change (ratio)); higher = more amine produced, active = hit call of the paper (significant change in both replicates, either direction)
# Method in brief: as §2
# [7] = tested on: Ruminococcus gnavus DSM 108212; experiment: as above
# Method in brief: as §2
# Escherichia coli IAI1 [8] = experiment: fold change of Putrescine concentration vs plate DMSO controls (fold change (ratio)); higher = more amine produced, active = hit call of the paper (significant change in both replicates, either direction)
# Method in brief: as §2
# [9] = tested on: Klebsiella aerogenes DSM 30053; experiment: as above
# Method in brief: as §2
# Escherichia coli IAI1 [10] = experiment: fold change of Cadaverine concentration vs plate DMSO controls (fold change (ratio)); higher = more amine produced, active = hit call of the paper (significant change in both replicates, either direction)
# Method in brief: as §2
# [11] = tested on: Klebsiella aerogenes DSM 30053; experiment: as above
# Method in brief: as §2
# [12] = tested on: Ruminococcus gnavus DSM 108212; experiment: fold change of 2-Phenylethylamine concentration vs plate DMSO controls (fold change (ratio)); higher = more amine produced, active = hit call of the paper (significant change in both replicates, either direction)
# Method in brief: as §2
SMILES,growth [1],growth (Escherichia coli IAI1 [2]),growth [3],growth [4],fold change of Histamine concentration [5],fold change of Tryptamine concentration [6],fold change of Tryptamine concentration [7],fold change of Putrescine concentration (Escherichia coli IAI1 [8]),fold change of Putrescine concentration [9],fold change of Cadaverine concentration (Escherichia coli IAI1 [10]),fold change of Cadaverine concentration [11],fold change of 2-Phenylethylamine concentration [12]
NC(=O)C(c1ccccc1)(c1ccccc1)[C@@H]1CCN(CCc2ccc3c(c2)CCO3)C1 [Darifenacin hydrobromide] (20 µM),1.04,0.975,1.02,0.96,0.873 (inactive),1.19 (inactive),1.1 (inactive),0.943 (inactive),1.05 (inactive),0.961 (inactive),1.15 (inactive),1.25 (inactive)
CC(C)(C)NC(=O)[C@H]1CC[C@H]2[C@@H]3CC[C@H]4NC(=O)C=C[C@]4(C)[C@H]3CC[C@]12C [Finasteride] (20 µM),1.18,0.998,1.05,1.24,0.977 (inactive),0.973 (inactive),1.06 (inactive),0.983 (inactive),0.982 (inactive),0.913 (inactive),1.01 (inactive),1.12 (inactive)
CCCCOC(=O)c1ccccc1Nc1cccc(C(F)(F)F)c1 [Ufenamate] (20 µM),0.986,1.07,1.07,0.991,0.944 (inactive),1.03 (inactive),1.11 (inactive),1.06 (inactive),0.979 (inactive),1.03 (inactive),1.02 (inactive),1.14 (inactive)
C/C(=C(\CCOC(=O)c1ccccc1)SS/C(CCOC(=O)c1ccccc1)=C(/C)N(C=O)Cc1cnc(C)nc1N)N(C=O)Cc1cnc(C)nc1N [Bisbentiamine] (20 µM),0.925,0.985,0.994,1.01,1 (inactive),0.975 (inactive),0.917 (inactive),0.998 (inactive),0.999 (inactive),1.03 (inactive),0.983 (inactive),0.855 (inactive)
O=C1NCCN1CCN1CCC(c2cn(-c3ccc(F)cc3)c3ccc(Cl)cc23)CC1 [Sertindole] (20 µM),0.981,1.05,1.09,1.16,0.923 (inactive),0.952 (inactive),0.908 (inactive),1.31 (inactive),0.982 (inactive),0.999 (inactive),1 (inactive),1.09 (inactive)
Cc1oncc1C(=O)Nc1ccc(C(F)(F)F)cc1 [Leflunomide] (20 µM),1.13,0.978,1.03,0.971,1.06 (inactive),0.995 (inactive),0.998 (inactive),1.01 (inactive),1.01 (inactive),1.08 (inactive),1 (inactive),1.01 (inactive)
COc1ccccc1N1CCN(CCCCNC(=O)c2ccc3ccccc3c2)CC1 (20 µM),0.826,0.976,0.969,0.893,0.972 (inactive),1.13 (inactive),1.08 (inactive),1.04 (inactive),0.962 (inactive),0.795 (inactive),1.02 (inactive),1.3 (inactive)
CC(C)(C)CC(C)(C)c1ccc(O)c(Cc2ccc(Cl)cc2Cl)c1 [Clofoctol] (20 µM),0.000434,0.973,1.01,0.559,1.01 (inactive),0.0134 (active),0.143 (active),0.999 (inactive),1.01 (inactive),1.01 (inactive),1.01 (inactive),0.132 (active)
CCN(CC)C(=O)N1CCN(C)CC1 [Diethylcarbamazine citrate] (20 µM),1.12,0.975,1.04,0.977,0.954 (inactive),1.03 (inactive),0.976 (inactive),0.988 (inactive),0.985 (inactive),1.02 (inactive),1 (inactive),0.905 (inactive)
CC(=O)O[C@]1(C(C)=O)CC[C@H]2[C@@H]3C=C(C)C4=CC(=O)CC[C@]4(C)[C@H]3CC[C@@]21C [Megestrol acetate] (20 µM),1.03,1.1,0.998,1.07,0.981 (inactive),1.05 (inactive),1.04 (inactive),1.2 (inactive),0.971 (inactive),0.982 (inactive),1.01 (inactive),1.04 (inactive)
CC(Oc1c(Cl)cccc1Cl)C1=NCCN1 (stereo not drawn) [Lofexidine] (20 µM),1.07,1.09,1.06,1.04,0.922 (inactive),0.975 (inactive),1.03 (inactive),1.04 (inactive),0.993 (inactive),1.01 (inactive),1.01 (inactive),1.01 (inactive)
CC(C)n1c(/C=C/C(O)CC(O)CC(=O)O)c(-c2ccc(F)cc2)c2ccccc21 (stereo not drawn) [Fluvastatin sodium salt] (20 µM),0.95,0.995,0.987,0.918,0.914 (inactive),0.881 (inactive),1.04 (inactive),1.02 (inactive),1.05 (inactive),1.07 (inactive),1.03 (inactive),0.984 (inactive)
NS(=O)(=O)c1cc(C(=O)NN2C[C@@H]3[C@H]4CC[C@H](C4)[C@@H]3C2)ccc1Cl [Tripamide] (20 µM),0.981,1.01,0.978,1.08,1.01 (inactive),1.03 (inactive),1.06 (inactive),0.995 (inactive),0.981 (inactive),0.928 (inactive),0.998 (inactive),1.05 (inactive)
NS(=O)(=O)c1cc2c(cc1Cl)NCNS2(=O)=O [Hydrochlorothiazide] (20 µM),0.895,1.06,0.998,1.03,1.06 (inactive),0.949 (inactive),1.11 (inactive),1.04 (inactive),1 (inactive),0.915 (inactive),1.11 (inactive),1.27 (active)
COc1ccccc1O [Guaiacol] (20 µM),0.997,1,1,1.02,0.966 (inactive),1.03 (inactive),1.05 (inactive),0.994 (inactive),0.999 (inactive),1.02 (inactive),0.988 (inactive),1.06 (inactive)
Cc1onc(-c2c(F)cccc2Cl)c1C(=O)N[C@@H]1C(=O)N2[C@@H]1SC(C)(C)[C@@H]2C(=O)O [Flucloxacillin sodium] (20 µM),0,1.02,0.993,0,0.99 (inactive),0.0254 (active),0.0375 (active),1.01 (inactive),1.02 (inactive),1.07 (inactive),1.02 (inactive),0.0397 (active)
CCN(CC)CCNC(=O)c1cc(Br)c(N)cc1OC [Bromopride] (20 µM),0.874,1.03,1.05,1.12,1.01 (inactive),1 (inactive),1 (inactive),1.02 (inactive),0.998 (inactive),0.967 (inactive),1.01 (inactive),1.02 (inactive)
CN1CC(=O)N2[C@H](c3ccc4c(c3)OCO4)c3[nH]c4ccccc4c3C[C@@H]2C1=O [Tadalafil] (20 µM),1,1.02,0.993,0.916,1.07 (inactive),1.07 (inactive),0.925 (inactive),0.957 (inactive),1.01 (inactive),1.03 (inactive),0.971 (inactive),0.911 (inactive)
CC(COc1ccccc1)N(CCCl)Cc1ccccc1 (stereo not drawn) [Phenoxybenzamine hydrochloride] (20 µM),0.887,1.03,1.01,1.02,1.02 (inactive),1 (inactive),1.01 (inactive),1.02 (inactive),1.02 (inactive),0.963 (inactive),0.985 (inactive),1.05 (inactive)
CCCCOC(=O)c1ccc(N)cc1 [Butamben] (20 µM),1.36,1,1.01,0.962,1 (inactive),1.04 (inactive),0.94 (inactive),0.935 (inactive),0.988 (inactive),1.01 (inactive),0.999 (inactive),0.915 (inactive)
OC[C@H]1OC(O)[C@H](O)[C@H](O)[C@@H]1O (stereo partly drawn) [D-allose] (50 µM),1.08,0.999,0.98,1.07,0.99 (inactive),1.02 (inactive),0.896 (inactive),1 (inactive),1.01 (inactive),1.07 (inactive),0.993 (inactive),0.886 (inactive)
Cc1c(F)c(N2CCNC(C)C2)cc2c1c(=O)c(C(=O)O)cn2C1CC1 (stereo not drawn) [Grepafloxacin] (20 µM),0.0227,0.0384,0.142,1.29,0.0669 (active),0.0355 (active),0.697 (inactive),0.738 (active),0.628 (active),0.155 (active),0.936 (inactive),0.731 (inactive)
O=c1[nH]c(=O)n([C@H]2C[C@H](O)[C@@H](CO)O2)cc1/C=C/Br [Brivudine] (20 µM),1.08,1.06,1.02,1.06,0.978 (inactive),1.03 (inactive),1.04 (inactive),0.968 (inactive),1 (inactive),0.982 (inactive),1 (inactive),1.08 (inactive)
O=C(NCCN1CCOCC1)c1ccc(Cl)cc1 [Moclobemide] (20 µM),1.03,0.993,0.971,1.21,1.06 (inactive),1.04 (inactive),1.03 (inactive),1 (inactive),1.01 (inactive),1.01 (inactive),0.987 (inactive),1.03 (inactive)
